Test results from PubChem BioAssay.
Unmarked numbers belong to inactive results. Activity calls are given as the source filed them.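 How the source made its calls: active means inhibition at or above 50% relative to wild type and mutant plate controls; inactive means inhibition below 50%.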

Experiment: loss of swimming-algae plug formation – whole organism, Chlamydomonas reinhardtii, WT vs cilia-less mutant, absorbance, 96-well, primary screen (AID 463189);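 further: 0% = wild type cc124 cells in DMSO and 100% = ciliumless bld1 mutant cells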
Conditions: Chlamydomonas reinhardtii gravitaxis, OD600 absorbance, 2 days; at 10 µM; active compounds read high

| Compound | inhibition |
| --- | --- |
| C[C@H](O)C(=O)C1=Nc2c(nc(N)[nH]c2=O)NC1 | 7.45% |
| Nc1ncnc2c1ncn2C1CCCC1 | -2.12% |
| CN=C(N)NCCC[C@H](N)C(=O)O | 3.39% |
| CCN1C(=O)C=CC1=O | -6.91% |
| CN(Cc1cnc2nc(N)nc(N)c2n1)c1ccc(C(=O)N[C@H](CCC(=O)O)C(=O)O)cc1 | -2.58% |
| NC(=NCCC[C@H](N)C(=O)O)NO | -1.45% |
| O=C1CC2(CCCC2)CC(=O)N1CCCCN1CCN(c2ncccn2)CC1 | 3.65% |
| N=C(N)SCCc1cnc[nH]1 | 2% |
| COc1cc([C@@H]2c3cc4c(cc3[C@H](O)C3COC(=O)[C@@H]32)OCO4)cc(OC)c1OC (stereo partly specified) | 0.089% |
| N#C/C(=C\c1ccc(O)c(O)c1)C(=O)NCCc1ccccc1 | -1.25% |
| O=C(Nc1cccc(C(=O)Nc2ccc(S(=O)(=O)O)c3cc(S(=O)(=O)O)cc(S(=O)(=O)O)c23)c1)Nc1cccc(C(=O)Nc2ccc(S(=O)(=O)O)c3cc(S(=O)(=O)O)cc(S(=O)(=O)O)c23)c1 | 1.9% |
| OCC1O[C@H](O)C(Cl)C(O)C1O (stereo partly specified) | 4.68% |
| COC1=C(OC)C(=O)c2ccccc2C1=O | 159% (active) |
| CC1=C(CC(=O)O)c2cc(F)ccc2/C1=C\c1ccc(S(C)=O)cc1 (stereo unspecified) | 5.19% |
| CNCC[C@H](Oc1ccc(C(F)(F)F)cc1)c1ccccc1 | -14.3% |
| OCCN1CCN(CC/C=C2/c3ccccc3Sc3ccc(C(F)(F)F)cc32)CC1 | 15.6% |
